Source: PubChem BioAssay (National Center for Advancing Translational Sciences (NCATS))
Hits are enriched below; roughly 8% of the tested compounds scored in any of these assays.
KB-V1 cytotox = qHTS assay for MDR1-selective chemotherapeutics: Primary screen using the drug-selected MDR subline cells KB-V1; KB-V1 MDR cells viability, CellTiter-Glo, 72 h; Potency, µM (doses to about 46.1 µM), usual class: cytotoxic; actives 3.4% (n = 400,000); AID 1347076, 2019; also: % is scaled to controls: 0 for no effect and ±100 for the full control effect; nearly all actives have a fitted effect of over 60% in size
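KB-V1 cells (P-gp-expressing MDR subline of KB-3-1) in phenol-red-free DMEM with 10% FBS were exposed to library compounds over a concentration series for 72 h at 37 degrees C. Viability read by CellTiter-Glo luminescence; concentration-effect curves fitted after normalization.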
SW480 rerep = A quantitative high throughput screen for small molecules that induce DNA re-replication in SW480 colon adenocarcinoma cells. SW480 DNA re-replication, Hoechst DNA content imaging, 48 h. Potency, µM (doses to about 46.1 µM), without a hit: top-dose re-replication activation, usual class: activators. actives 1.8% (n = 340,000); also: % of control where 0% means no effect; nearly all actives have a fitted effect of over 55% in size
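First, 250 cells per well were seeded. Next, compound or vehicle (23 nL) was pinned in, plates sat 48 hr at 37 C. Finally Hoechst was added for 40 min before fluorescence scanning.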
KB-3-1 cytotox = qHTS assay for MDR1-selective chemotherapeutics: Primary screen using the parental adenocarcinoma cell KB-3-1; KB-3-1 viability, CellTiter-Glo ATP luminescence, 72 h; Potency, µM (highest dose often 46.1 µM), actives largely listed as cytotoxic; actives 1.4% (n = 400,000); also: % is scaled to controls: 0 for no effect and ±100 for the full control effect; nearly all actives have a fitted effect of over 60% in size
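KB-3-1 cells, DMEM (no phenol red) + 10% FBS; compound by pin transfer, 72 h, 37 °C. Readout: CellTiter-Glo luminescence after 10 min. Data normalized, curve-fitted.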
HT1080 IDH1KD tx = qHTS for induction of synthetic lethality in tumor cells producing 2HG: qHTS for the HT-1080-IDH1KD cell line. HT-1080 IDH1 knockdown viability, ATP luminescence, 48 h. actives 2% (n = 360,000). Potency, µM (titrated, usually from 46.1 µM), for inactives: top-dose activity, negative = toxicity, actives largely listed as cytotoxic;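 also: 0% = DMSO wells and -100% = cell-free medium wells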
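Luminescent ATP read-out (CellTiter-Glo, 10 min at room temperature) after 48 h compound exposure at 37 °C gave viability of IDH1-knockdown HT-1080 cells. Activity was normalised to DMSO and cell-free wells, then fitted as concentration-response curves.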
HT1080-NT tox = qHTS for induction of synthetic lethality in tumor cells producing 2HG: qHTS for the HT-1080-NT fibrosarcoma cell line; HT-1080-NT fibrosarcoma viability, CellTiter-Glo ATP luminescence, 48 h; Potency, µM (series often up to 46.1 µM), for the others: at the top dose activity, negative = less viability, most hits filed as cytotoxic; actives 1.6% (n = 360,000); AID 686970, 2013;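 also: NT is the 2HG producing partner of a matched IDH1 knockdown line; 0% = DMSO-treated cells and -100% = media-only wells without cells; nearly all actives have a fitted effect of over 55% in size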
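Compounds were tested in concentration-response format on HT-1080-NT cells for 48 hours at 37 degrees C. Cell viability came from CellTiter-Glo luminescence; curves were classified by r2, response magnitude and activity.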
MCF10A rerep = A quantitative high throughput screen for small molecules that induce DNA re-replication in MCF 10a normal breast cells; actives 2.9% (n = 350,000); Potency, µM (top dose mostly 46.1 µM), without a hit: at the top dose activity, positive = re-replication, hits mostly activators; MCF 10A DNA re-replication, Hoechst nuclear intensity, 48 h; also: % of control where 0% means no effect; nearly all actives have a fitted effect of over 50% in size
* hit, by the source's call; i = inactive; ? = inconclusive; · = no result shown; ! = not confirmed by another sample; [ ] = another dose, or the depositor's remark. Calls follow the shape of the dose curve; as a rule, active = well fitted curve in the direction sought with a large enough effect; inconclusive = small, poorly fitted or top-dose-only effect, or another doubt; inactive = no such curve, though single readings can be large; an effect the other way counts as inactive or inconclusive. Potency is read from the fitted curve at half-maximal effect.

SMILES | KB-V1 cytotox | SW480 rerep | KB-3-1 cytotox | HT1080 IDH1KD tx | HT1080-NT tox | MCF10A rerep
Cc1cc(=O)[nH]c2c1c(C)nn2C1CCOC(C)(C)C1 (configuration not stated) | i | 6.5µM* | i | 16% | 1% | -6%
CCn1c(SCC(=O)NCCc2ccc(OC)c(OC)c2)nc2c1c(=O)n(C)c(=O)n2C | i | -7% | i | 21% | 6% | 10%
CC1(C)CC(=O)c2sc(NC(=O)CCS(=O)(=O)c3ccccc3)nc2C1 | i | -2% | 21µM* | -29% | -21% | 23µM*
CC1(C)NC(=O)N(CCCCOc2ccc3ccccc3c2Cl)C1=O | 21µM* | 4% | ? | 10µM* | ? | ?
NC(=Nc1nc(-c2ccccn2)cc2ccccc12)c1ccccn1 | 0.73µM* | ? | ? | ? | -14% | ?
Cc1nc([N+](=O)[O-])c(Br)n1CC(=O)c1ccc(F)cc1 | i | ? | i | 18µM* | ? | 21µM*
CC1CCN(CC2CCN(C(=O)NCc3ccc(F)cc3)CC2)CC1 | i | · | i | · | · | ·
COc1ccc(CC(=O)Nc2c(C(=O)N3CCN(c4ccccc4)CC3)oc3ccccc23)cc1OC | i | 4% | i | -12% | -20% | ?
Cc1ccc2cc(CN(CCN3CCCC3)C(=O)Nc3ccccc3)c(=O)[nH]c2c1C | i | -3% | i | ? | ? | -1%
Cc1ccc(Cn2c(CN3CCC(C(=O)NCCc4ccccc4)CC3)cc3ccccc32)cc1 | i | · | i | · | · | ·
CC(=O)Nc1nc2c(s1)CCc1ccccc1-2 | ? | -16% | i | 3% | 8% | ?
Nc1nc(N2CCN(C(=O)c3ccco3)CC2)nc2ccccc12 | i | -1% | i | 9% | 20% | 3%
O=C(NCc1ccc(Cl)cc1)C1CCN(c2cnccn2)CC1 | i | -52% | i | -1% | -16% | ?
COc1ccc(CSCC(=O)Nc2ccccc2SC)cc1 | 18µM* | ? | ? | -22% | -2% | ?
CC(=O)Nc1ccc(S(=O)(=O)N2c3ccc(F)cc3CCC2C)cc1 (configuration not stated) | i | 18µM* | 9.2µM* | 21µM* | ? | ?
COc1ccc(-c2cc(C(=O)N3CCN(c4ccccc4)CC3)no2)cc1 | 21µM*! | -6% | ? | ? | -20% | ?
O=C(Cn1ncc(Cl)c(Cl)c1=O)NC1CCS(=O)(=O)C1 (configuration not stated) | i | ? | i | 2% | -5% | ?
COc1c2ccccc2nc2ccccc12 | i | 23µM* | i | -9% | -10% | ?
CCOC(=O)c1c(C)[nH]c(C)c1S(=O)(=O)N1CCC(C(=O)N2CCN(c3ccccc3F)CC2)CC1 | i | · | i | · | · | ·
Cc1cccc2c(=O)n3c(cc12)-c1[nH]c2ccccc2c1CC3 | i | ? | i | -22% | ? | 21µM*
Cc1nn(-c2ccccc2)c2sc(C(=O)N(CC(=O)NC(C)(C)C)Cc3ccco3)cc12 | ? | 1% | ? | ? | ? | 18µM*
COc1ccc(C(CNC(=O)c2cccc(Br)c2)N2CCCC2)cc1 (configuration not stated) | ? | ? | i | -1% | 3% | ?
O=C(CN(Cc1ccco1)C(=O)c1ccc(N2CCCC2=O)cc1)Nc1ccccc1C(F)(F)F | i | 2% | i | 3% | 18% | 2%
COc1ccc(CNC(=O)Cn2nnc(-c3ccc(NC(=O)C4CCCCC4)cc3)n2)cc1 | i | 23% | i | -4% | -1% | 3%
Cc1cccn2c(=O)c(/C=C(\C#N)C(=O)NC3CCS(=O)(=O)C3)c(N3CCC(C)CC3)nc12 (configuration not stated) | i | 8.2µM* | i | 2% | 1% | 5.8µM*
SMILES | KB-V1 cytotox | SW480 rerep | KB-3-1 cytotox | HT1080 IDH1KD tx | HT1080-NT tox | MCF10A rerep
Cc1nc(NC(=O)COC(=O)[C@@H](NC(=O)c2ccco2)C(C)C)c(Cl)cc1Cl | i | 0% | i | -8% | 5% | 12%
COc1cccc(-c2c(-c3cc(OC)cc(OC)c3)n(C)c3ccc(-c4cnc(OC)nc4)cc23)c1 | ? | 2% | 13µM* | 2% | -4% | ?
Cc1ccc(-n2nc3c(N4CCC(C(=O)NCc5ccccc5Cl)CC4)nnc(C)c3c2C)cc1 | i | · | i | · | · | ·
CCc1cccc(C)c1NC(=S)NCC1CCN(c2ccc(OC)cc2)C1 (configuration not stated) | i | ? | i | ? | ? | 24%
COc1ccc(-c2noc(C3CCCN(S(=O)(=O)c4cccc(Cl)c4C)C3)n2)cc1OC (configuration not stated) | 18µM* | 4% | i | 11% | 4% | ?
CCCCCNCc1ccc(Cl)cc1 | i | -7% | i | 3% | 0% | 20%
COc1ccc(Oc2ccc(C(F)(F)F)cc2NC(=O)c2ccc(C)cc2)cc1 | i | 7% | i | 1% | 1% | 6%
O=C(CC(=O)NC1CCCCC1)N/N=C/c1ccc(Cl)cc1 | i | -4% | i | -2% | -4% | -19%
C=CCN1CN(CCc2ccccc2)CNC1=S | i | 1% | i | 19% | 13% | 0%
CCOC(=O)c1c(C=O)c(C)n(Cc2ccccc2)c1C | i | -5% | i | -5% | -1% | 4%
C[C@@H](c1ccccc1)N1C[C@H]2CCCN2c2cc(Br)ccc2S1(=O)=O | ? | 16µM* | ? | ? | ? | 7.3µM*
